In PubChem BioAssay (NCATS):
Inconclusive results are not listed. Entries that show only a call come without a potency. The source made the active and inactive calls. The call rests on the fitted dose curve; in most records, active means well fitted inhibition curve with a large enough effect; inconclusive means small, poorly fitted or top-dose-only effect; inactive means no such curve, though single readings can be large or run the other way.

Key:
[1] = test system: Zika virus NS2B-NS3 protease (unlinked complex); experiment: Primary screen GU Rhodamine qHTS for Zika virus inhibitors: Unlinked NS2B-NS3 protease assay (AID 1347159); further: nearly all actives have a fitted effect of over 60% in size
In short: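 Noncovalent NS2B hydrophilic domain–NS3 protease domain complex (25 nM) preincubated 15 min at room temperature with compounds (up to 114 microM) in 10 mM Tris-HCl pH 8.0, 0.01% Tween 20; 1.5 microM Rhodamine110 substrate added, fluorescence change over 15 min fitted to Hill equation.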

[2] = test system: Zika virus NS2B-NS3 protease (linked construct); experiment: Primary screen NINDS Rhodamine qHTS for Zika virus inhibitors (AID 1347160); further: nearly all actives have a fitted effect of over 55% in size
In short: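 Purified linked NS2B-NS3 protease (NS2B hydrophilic domain joined to NS3 protease by flexible linker), 25 nM in 10 mM Tris-HCl pH 8.0, 0.01% Tween 20. Compounds titrated, 15 min preincubation at room temperature; 1.5 microM Rhodamine110 substrate, FITC fluorescence change over 15 min.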

CC1(C)C=CN2C(=O)C3=CCCN3C(=O)[C@@H]2C[C@@]12Nc1ccccc1C2=O
Potency [1]: inactive | Potency [2]: inactive

CC1OC(OC2C(C)OC(OC3C(O)C(CO)OC(O[C@H]4CC[C@@]5(C)C(CC[C@]6(C)C5CC=C5C7[C@@H](C)[C@H](C)CC[C@]7(C(=O)O)CC[C@]56C(=O)O)C4(C)C)C3O)C(O)C2O)C(O)C(O)C1O (some centres undefined)
Potency [1]: inactive | Potency [2]: inactive

CC1=CC2/C=C(\C)CC[C@@H](O)[C@@H](O)[C@@H]3O[C@@H]3C(=O)[C@]23C(=O)N[C@@H](CC(C)C)[C@@H]3[C@@H]1C (some centres undefined)
Potency [1]: inactive | Potency [2]: inactive

CC1(C)CC2C(O)c3cocc3CC(C)(O)C2C1 (centres undefined)
Potency [1]: inactive | Potency [2]: inactive

CC[C@@H](N)CNc1ccnc(-c2cc(-c3cnn(C)c3)ccc2O)n1
Potency [1]: inactive | Potency [2]: inactive

OCc1ccc(O[C@@H]2O[C@H](CO)[C@@H](O)[C@H](O)[C@H]2O)cc1
Potency [1]: inactive | Potency [2]: inactive

C=C1C(=O)O[C@@H]2[C@H]1CCC(C)=C1CCC(=O)O[C@]12C
Potency [1]: inactive | Potency [2]: inactive

CC(=O)O[C@H]1CC(C)(C)CC2[C@@]13[C@H](O)C[C@]1(C)[C@@]2(CCC2[C@@]4(C)CC[C@H](O[C@@H]5OC[C@H](O[C@@H]6O[C@H](CO)[C@@H](O)[C@H](O)[C@H]6O[C@@H]6OC[C@@H](O)[C@H](O)[C@H]6O)[C@H](O)[C@H]5O[C@@H]5O[C@H](CO)[C@@H](O)[C@H](O)[C@H]5O)C(C)(C)C4CC[C@]21C)O[C@@H]3O (some centres undefined)
Potency [1]: inactive | Potency [2]: inactive

CC1(C(=O)O)CCCC2(C)C3=CCC4CC3(CCC12)CC4CO (centres undefined)
Potency [1]: inactive | Potency [2]: inactive

C=C1C(O)CC2C(C(=O)O)=COC(O[C@@H]3O[C@H](COC(=O)/C=C/c4ccc(O)cc4)[C@@H](O)[C@H](O)[C@H]3O)C12 (some centres undefined)
Potency [1]: inactive | Potency [2]: inactive

CC(O)CO[C@@H]1O[C@H](CO)[C@@H](O)[C@H](O)[C@H]1O (some centres undefined)
Potency [1]: inactive | Potency [2]: inactive

C[C@@H]1C(=O)O[C@H](C)[C@H]1CC(=O)[C@](C)(O)[C@H]1CC[C@@]2(O)C3=CC(=O)[C@@H]4C[C@@H](O)[C@@H](O)C[C@]4(C)C3CC[C@]12C (some centres undefined)
Potency [1]: inactive | Potency [2]: inactive

CNS(=O)(=O)c1ccccc1Nc1nc(Nc2ccc(N3CCN(C)CC3)cc2OC)ncc1Cl
Potency [1]: inactive | Potency [2]: inactive

O=C(CCc1ccccc1)N1CCC(O)(Cn2cnc3cc(Cl)ccc3c2=O)CC1
Potency [1]: inactive | Potency [2]: inactive

CC1CCCCN1S(=O)(=O)c1ccc(N2CCCC2=O)cc1 (centres undefined)
Potency [1]: inactive | Potency [2]: inactive

COc1cc2ncnc(Nc3ccc(O)cc3)c2cc1OC
Potency [1]: inactive | Potency [2]: inactive

COc1ccc(F)cc1-c1cc(NC(=O)[C@@H]2CCCNC2)ncc1Cl
Potency [1]: inactive | Potency [2]: inactive

C=C(C)C1CCC(C)C12CC(O)C1(C)OC1C2OC(=O)C(N)CCC(=O)O (centres undefined)
Potency [1]: inactive | Potency [2]: inactive

C=C1CCC2C(C(C)(C)O)CCC2(C)CC(O)C(=C)CCC1O (centres undefined)
Potency [1]: inactive | Potency [2]: inactive

CC(=O)O[C@@H]1[C@@H](O)[C@H](C)O[C@@H](O[C@H]2[C@@H]3C=CO[C@@H](O[C@@H]4O[C@H](CO)[C@@H](O)[C@H](O)[C@H]4O)[C@@H]3[C@@]3(CO)O[C@@H]23)[C@@H]1OC(=O)/C=C/c1ccccc1
Potency [1]: inactive | Potency [2]: inactive

CC1(C)CC[C@]2(C(=O)O)CC[C@]3(C)C(=CCC4[C@@]5(C)CC[C@H](O[C@@H]6O[C@H](C(=O)O)[C@@H](O[C@@H]7OC[C@@H](O)[C@H](O)[C@H]7O)[C@H](O)[C@H]6O)C(C)(C)C5CC[C@]43C)C2C1O (some centres undefined)
Potency [1]: inactive | Potency [2]: inactive

CC[C@H](CO)Nc1nc(NCc2ccc(-c3ccccn3)cc2)c2ncn(C(C)C)c2n1
Potency [1]: inactive | Potency [2]: inactive

CN[C@H](CC(C)C)C(=O)N[C@H]1C(=O)N[C@@H](CC(N)=O)C(=O)N[C@H]2C(=O)N[C@H]3C(=O)N[C@H](C(=O)N[C@H](C(=O)O)c4cc(O)cc(O)c4-c4cc3ccc4O)[C@H](O[C@H]3C[C@](C)(N)[C@@H](O)[C@H](C)O3)c3ccc(c(Cl)c3)Oc3cc2cc(c3O[C@@H]2O[C@H](CO)[C@@H](O)[C@H](O)[C@H]2O[C@H]2C[C@](C)(NCc3ccc(-c4ccc(Cl)cc4)cc3)[C@@H](O)[C@H](C)O2)Oc2ccc(cc2Cl)[C@H]1O
Potency [1]: inactive | Potency [2]: inactive

COc1cc(O)cc(C)c1C(=O)OC1C(CO)OC(OC2C(O)C(O)C(O)C(O)C2O)C(O)C1O (centres undefined)
Potency [1]: inactive | Potency [2]: inactive

COc1cc(/C=C/CO)cc(OC)c1O[C@@H]1O[C@H](CO[C@@H]2O[C@H](CO)[C@@H](O)[C@H](O)[C@H]2O)[C@@H](O)[C@H](O)[C@H]1O
Potency [1]: inactive | Potency [2]: inactive

CC(=O)c1cc2c(cc1O)OC(C)(C)C=C2
Potency [1]: inactive | Potency [2]: inactive

CC(C)CN(C[C@@H](O)[C@H](Cc1ccccc1)NC(=O)O[C@@H]1CO[C@H]2OCC[C@H]21)S(=O)(=O)c1ccc(N)cc1
Potency [1]: inactive | Potency [2]: inactive
